Where “and” joins values, the source holds several entries; their conditions need not be identical. Equal values may be shown once. Hit rate of the full screen: of about 5,500 compounds, about 2,000 (36%) were called active. Inconclusive results (about 18%) are left out. Rule as the data show it: active = normalized growth mostly below about 0.91 (no sharp cut-off); inconclusive = no clear call, values can overlap the other calls; inactive = mostly above about 0.92. The list shows a part of the results.
Assay: chemical genetic growth profiling, strain panel (AID 1159580);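 also: tested at 20 µM; growth read once vehicle control cultures reached saturation at 30 °C; 1 = growth at the plate median or of vehicle wells; lower values mean less growth of the strain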
Settings: S. cerevisiae deletion strains, growth OD

Measured: normalized growth

Cn1c(=O)c2[nH]c(C3CCCC3)nc2n(C)c1=O
inactive: locus YAL013W, strain DEP1, active compounds read low 1.01 | locus YAL021C, strain ccr4, active compounds read low 0.989 | locus YAL026C, strain drs2, active compounds read low 0.997 | locus YAL030W, strain snc1, active compounds read low 0.99 | locus YAL040C, strain CLN3, active compounds read low 0.977 | locus YBL061C, strain skt5, active compounds read low 0.996 | locus YBR009C, strain hhf1, active compounds read low 0.99 | locus YBR021W, strain FUR4, active compounds read low 1.02 | locus YBR023C, strain chs3, active compounds read low 0.996 | locus YBR171W, strain sec66, active compounds read low 1.01 | locus YBR229C, strain ROT2, active compounds read low 1.01 | locus YBR231C, strain swc5, active compounds read low 0.997 | locus YBR279W, strain paf1, active compounds read low 0.992 | locus YCL011C, strain gbp2, active compounds read low 0.999 | locus YCL016C, strain dcc1, active compounds read low 0.992 | locus YCL029C, strain bik1, active compounds read low 0.994 | locus YCL061C, strain MRC1 (second series), active compounds read low 0.985 | locus YCL061C, strain MRC1, active compounds read low 0.993 | locus YCL069W, strain vba3, active compounds read low 0.992 | locus YCR088W, strain abp1, active compounds read low 1 | locus YDL005C, strain med2, active compounds read low 0.982 | locus YDL035C, strain GPR1, active compounds read low 1.01 | locus YDL040C, strain nat1, active compounds read low 0.998 | locus YDL074C, strain BRE1, active compounds read low 1.03 | locus YDL101C, strain DUN1, active compounds read low 1.02 | locus YDL134C, strain PPH21, active compounds read low 1.01 | locus YDL185W, strain tfp1, active compounds read low 1.01 | locus YDL192W, strain arf1, active compounds read low 1 | locus YDR001C, strain nth1, active compounds read low 1 | locus YDR069C, strain doa4, active compounds read low 0.979 | locus YDR101C, strain arx1, active compounds read low 0.985 | locus YDR137W, strain rgp1, active compounds read low 1 | locus YDR150W, strain NUM1, active compounds read low 1.02 and 0.999 | locus YDR159W, strain sac3, active compounds read low 0.989 | locus YDR162C, strain NBP2, active compounds read low 1.02 | locus YDR195W, strain ref2 0.944 | locus YDR297W, strain sur2, active compounds read low 0.991 | locus YDR318W, strain mcm21, active compounds read low 0.986 | locus YDR334W, strain swr1, active compounds read low 0.997 | locus YDR335W, strain msn5, active compounds read low 0.995 | locus YDR363W, strain ESC2, active compounds read low 1.03 | locus YDR388W, active compounds read low 0.995 | locus YDR392W, strain spt3, active compounds read low 0.85 | locus YDR502C, strain sam2, active compounds read low 1.01 | locus YEL003W, strain gim4, active compounds read low 1 | locus YEL037C, strain rad23, active compounds read low 1 | locus YEL061C, strain CIN8 (second series), active compounds read low 1.01 | locus YEL061C, strain CIN8, active compounds read low 1.01 | locus YER002W, strain NOP16, active compounds read low 0.944 | locus YER015W, strain faa2, active compounds read low 0.994 | locus YER016W, strain bim1, active compounds read low 0.99 | locus YER110C, active compounds read low 0.991 | locus YER111C, strain swi4, active compounds read low 0.998 | locus YER155C, strain BEM2 (second series), active compounds read low 0.961 | locus YER155C, strain BEM2, active compounds read low 1.01 | locus YER167W, strain BCK2, active compounds read low 1.01 | locus YFR010W, strain ubp6, active compounds read low 1 | locus YGL078C, strain dbp3, active compounds read low 1 | locus YGL086W, strain mad1, active compounds read low 0.997 | locus YGL167C, strain pmr1, active compounds read low 0.984 | locus YGL173C, strain kem1, active compounds read low 0.997 | locus YGL227W, strain vid30, active compounds read low 0.991 | locus YGL240W, strain doc1, active compounds read low 0.981 | locus YGL248W, strain PDE1, active compounds read low 1.02 | locus YGL253W, strain hxk2, active compounds read low 1.01 | locus YGR078C, strain PAC10, active compounds read low 1.01 | locus YGR135W, strain pre9, active compounds read low 0.982 | locus YGR229C, strain SMI1, active compounds read low 1.02 and 1.04 | locus YGR252W, strain gcn5, active compounds read low 0.904 | locus YHR013C, strain ard1, active compounds read low 0.953 | locus YHR027C, strain rpn1, active compounds read low 0.991 | locus YHR030C, strain SLT2, active compounds read low 1.01 and 0.978 | locus YHR079C, strain IRE1 (second series), active compounds read low 0.994 | locus YHR079C, strain IRE1, active compounds read low 0.991 | locus YHR094C, strain hxt1, active compounds read low 1 | locus YHR129C, strain ARP1, active compounds read low 1.01 | locus YHR142W, strain chs7, active compounds read low 1 | locus YHR200W, strain rpn10, active compounds read low 1.01 | locus YIL066C, strain RNR3, active compounds read low 1 | locus YIL073C, strain SPO22, active compounds read low 1 | locus YIL125W, strain kgd1, active compounds read low 0.995 | locus YIR030C, strain dcg1, active compounds read low 1 | locus YJL092W, strain hpr5, active compounds read low 1.01 | locus YJL095W, strain BCK1 (second series), active compounds read low 0.992 | locus YJL095W, strain BCK1, active compounds read low 1 and 0.974 | locus YJL115W, strain asf1, active compounds read low 0.987 | locus YJL129C, strain trk1, active compounds read low 0.974 | locus YJL134W, strain LCB3, active compounds read low 1.01 | locus YJL154C, strain vps35, active compounds read low 0.995 | locus YJL164C, strain tpk1, active compounds read low 0.987 | locus YJL166W, strain qcr8, active compounds read low 0.984 | locus YJL168C, strain set2, active compounds read low 1 | locus YJL187C, strain SWE1 (second series), active compounds read low 1.01 | locus YJL187C, strain SWE1, active compounds read low 0.99 | locus YJR043C, strain POL32, active compounds read low 0.992 | locus YJR066W, strain TOR1, active compounds read low 0.96

From PubChem BioAssay AID1159580 (chemical genetic matrix, 2015)
